DT40 TDP1 CPT: qHTS for Inhibitors of human tyrosyl-DNA phosphodiesterase 1 (TDP1): qHTS in cells in presence of CPT; chicken DT40 Tdp1-/-;hTDP1 cells + 20 nM CPT, ATP luminescence, 48 h; 420,000 tested, 12% active; AID 686979, 2013; Potency, µM (doses to about 46.2 µM), for the others: top-dose activity change, negative = growth inhibition, hits mostly inhibitors; further: potency means the concentration at half of the fitted maximal effect; nearly all actives have a fitted effect of over 55% in size
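Chicken DT40 Tdp1-/- cells complemented with human TDP1, 400 cells/well, exposed to compounds plus 20 nM camptothecin for at least 48 h at 37 C; viability read as ATP content by CellTiter-Glo luminescence.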
CtBP-E1A blk: qHTS Assay for Inhibitors of the CtBP/E1A Interaction. CtBP / adenovirus E1A interaction (AlphaScreen). AlphaScreen GST-E1A/His-CtBP binding, 1536-well; hits give low values. activity change, % (concentration not given with the values). 340,000 tested, 0.49% active. AID 651724, 2012; in the data active means activity change below about -65%; inconclusive means mostly about -30% to -63%
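Protein mix (5X: 125 nM each GST-E1A, His-CtBP) was incubated with pinned compound 2 h at 37 deg C in dark, in 50 mM Tris pH 8.0 buffer with 300 mM NaCl. Glutathione donor and nickel acceptor beads followed; AlphaScreen signal read after 1 h.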
IL1B secr inh: qHTS for Inhibitors of Inflammasome Signaling: IL-1-beta AlphaLISA Primary Screen | THP-1 LPS/ATP IL-1B secretion, AlphaLISA, 16 h; hits give low values | activity change, % at 57.5 µM | 360,000 tested, 4.7% active | AID 743279, 2014; in the data active means activity change below about -50%; inconclusive means mostly about -30% to -49%
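Secreted IL-1B measured by AlphaLISA bead assay after 16 h compound exposure of THP-1 cells; compounds (final up to 57.5 uM) added 1 h before LPS (250 ng/mL) and ATP (1.25 mM) stimulation; lower signal means less secretion.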
Six1-Eya2 inh: qHTS Assay for Inhibitors of the Six1/Eya2 Interaction. AlphaScreen GST-Six1/His-Eya2 binding, biochemical; hits give low values. 360,000 tested, 0.56% active. AID 651725, 2012. Homeobox protein SIX1 (Homo sapiens) + Protein phosphatase EYA2 (Homo sapiens), …. activity change, % (no concentration beside the values); in the data active means activity change below about -65%; inconclusive means mostly about -30% to -63%
Target sequence (O00167 whole entry, looked up): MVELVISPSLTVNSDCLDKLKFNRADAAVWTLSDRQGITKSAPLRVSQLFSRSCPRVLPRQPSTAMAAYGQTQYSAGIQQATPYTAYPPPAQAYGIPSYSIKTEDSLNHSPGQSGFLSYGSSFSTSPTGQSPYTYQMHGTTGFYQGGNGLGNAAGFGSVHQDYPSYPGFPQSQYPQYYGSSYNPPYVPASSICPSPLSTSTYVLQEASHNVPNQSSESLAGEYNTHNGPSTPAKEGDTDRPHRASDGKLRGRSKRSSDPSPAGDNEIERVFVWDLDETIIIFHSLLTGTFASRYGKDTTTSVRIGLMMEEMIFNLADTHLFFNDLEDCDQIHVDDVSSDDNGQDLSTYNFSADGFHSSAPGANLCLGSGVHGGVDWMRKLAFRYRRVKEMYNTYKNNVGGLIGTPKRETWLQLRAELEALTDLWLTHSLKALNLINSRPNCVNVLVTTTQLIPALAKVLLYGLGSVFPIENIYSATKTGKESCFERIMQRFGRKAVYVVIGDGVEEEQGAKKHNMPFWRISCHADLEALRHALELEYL
Target sequence (Q15475 whole entry, looked up): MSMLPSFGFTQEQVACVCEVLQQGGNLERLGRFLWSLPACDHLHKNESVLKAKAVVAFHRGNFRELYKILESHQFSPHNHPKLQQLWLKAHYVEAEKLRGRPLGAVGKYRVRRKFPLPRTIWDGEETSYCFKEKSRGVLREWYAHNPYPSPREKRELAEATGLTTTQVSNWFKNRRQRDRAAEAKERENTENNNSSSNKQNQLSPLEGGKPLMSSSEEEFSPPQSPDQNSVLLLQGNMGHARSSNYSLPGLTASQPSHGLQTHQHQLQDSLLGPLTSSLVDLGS
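GST-Six1 + His-Eya2 (5X stock: 250/500 nM); Tris pH 8.0, 300 mM NaCl, 0.05% BSA, 0.02% Tween 20; GSH donor/Ni acceptor beads; 1 h 37 °C dark; AlphaScreen readout.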
TDP1 cell noCPT: qHTS for Inhibitors of human tyrosyl-DNA phosphodiesterase 1 (TDP1): qHTS in cells in absence of CPT; DT40 Tdp1-/- hTDP1 cells, no CPT, ATP luminescence, 48 h; Potency, µM (series often up to 46.2 µM), for inactives: top-dose activity change, negative = growth inhibition, actives largely listed as inhibitors; 420,000 tested, 15% active; AID 686978, 2013; further: potency means the concentration at half of the fitted maximal effect; nearly all actives have a fitted effect of over 55% in size
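Seeded 400 DT40-hTDP1 cells/well (vehicle DMSO, no 20 nM CPT); pinned compounds; ≥48 hr at 37 °C; CellTiter-Glo luminescence as viability measure.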
TDP1 inh: qHTS Assay for Inhibitors of Tyrosyl-DNA Phosphodiesterase (TDP1) | Tyrosyl-DNA phosphodiesterase 1 (Homo sapiens), Q9NUW8 | recombinant TDP1, AlphaScreen DNA substrate cleavage | Potency, µM (titrated, usually from 130 µM), inactives show at the highest dose activity change, negative = inhibition, actives largely listed as inhibitors | 350,000 tested, 0.28% active; further: potency means the concentration at half of the fitted maximal effect; nearly all actives have a fitted effect of over 40% in size
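Signal: AlphaScreen proximity between streptavidin donor and anti-FITC acceptor beads on intact substrate. Reaction: Tdp1 1 nM, substrate 15 nM final, 5 min RT after 15 min compound preincubation.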
An asterisk follows results filed as active; ? = inconclusive; nt = no result shown; [ ] = dose if it differs, or a comment. A selection: hits, their analogues and other compounds. The true share with any hit is near 18%. Unless noted, the call rests on the fitted dose curve; in most records, active means well fitted curve in the direction sought with a large enough effect; inconclusive means small, poorly fitted or top-dose-only effect, or another doubt; inactive means no such curve, though single readings can be large; an effect the other way counts as inactive or inconclusive. On the % scale 0 is the no-effect control and ±100 the full control effect.

SMILES | DT40 TDP1 CPT | CtBP-E1A blk | IL1B secr inh | Six1-Eya2 inh | TDP1 cell noCPT | TDP1 inh
CCCCOc1ccccc1C1NC(=O)NC(C)=C1C(=O)OCCOC (centres undefined) | -3% | 10 | -8 | 1 | 0% | nt
CCOc1ccccc1NC(=O)CCS(=O)(=O)c1ccc(Br)cc1 | 11% | 4 | 5 | 17 | -22% | nt
Cc1cc(C)c(N=Cc2c(O)c3ccccc3oc2=O)c(C)c1 | -4% | -5 | -15 | -17 | -15% | nt
CCOc1ccccc1OCC(=O)Nc1nc2ccccc2[nH]1 | -23% | 4 | -4 | -20 | ? | 2%
C=CCN1c2ccccc2[C@]23C[C@@H](C(=O)OC)N(C(=O)c4cc(C)oc4C)C2=NC(C(=O)OC)=C(C(=O)OC)[C@H]13 | ? | nt | -65* | -22 | ? | 15%[12.3 µM]
O=C(NCc1ccco1)Nc1ccc2nsnc2c1 | 18µM* | -5 | -75* | 7 | 15µM* | 6%
O=C(NCc1ccccn1)C(=O)NCC1OCCN1C(=O)c1ccc(Cl)cc1 (centres undefined) | -6% | 9 | 24 | -2 | 8% | nt
COc1ccc(C(=O)Nc2ccc(-c3cc4ccccc4oc3=O)c(C)c2)cc1Br | ? | nt | nt | nt | ? | -3%[12.3 µM]
CN1C(=O)C(/C(N)=N/NC(=O)c2ccccc2)C2CC1(C)Oc1ccccc12 (centres undefined) | -14% | -10 | 15 | 4 | 20% | 3%
Cc1cccc(N2CCCn3c2nc2c3c(=O)n(CC(=O)OCc3ccccc3)c(=O)n2C)c1 | nt | nt | nt | nt | nt | 3%
O=C(Nc1ccc(N2CCOCC2)cc1)c1cccc2c(Br)cccc12 | 4% | 14 | 4 | -4 | -8% | nt
COc1ccccc1NC(=O)COC(=O)c1c(NC(C)=O)sc(C)c1C | ? | -1 | 1 | -1 | 16µM* | nt
CN(CCCC1CCCC1)C(=O)CCc1nnc(-c2ccccc2)o1 | -28% | 11 | 1 | 1 | ? | 4%
O=S(=O)(O)c1cc(O)c2c(N=Nc3ccc(Nc4ccccc4)c4c(S(=O)(=O)O)cccc34)cc(S(=O)(=O)O)cc2c1 | 19µM* | nt | nt | nt | 13µM* | 9%
COc1cc(/C=C2\CCC(C3CCCC3)C2=O)cc(OC)c1OC (centres undefined) | ? | 12 | 19 | -2 | 16µM* | nt
Cc1ccc(Nc2nc(N)c(C#N)c(CC#N)c2C#N)cc1 | -15% | -9 | -97* | -2 | 2% | -3%
O=C(c1ccc(N2CCCC2)c([N+](=O)[O-])c1)N1CCN(CCO)CC1 | 0% | 1 | 21 | -1 | 26% | -11%
COc1ccc(S(=O)(=O)c2cnc3ccc(OC)cc3c2N2CCC3(CC2)OCCO3)cc1 | 8.2µM* | -1 | ? | -10 | 3.3µM* | 8%
COc1cccc2c(SCC(=O)N/N=C/c3ccc(O)cc3O)cc(C)nc12 | ? | -66* | -88* | -79* | 10µM* | 9%
O=C(NCc1ccccc1Cl)c1cccc(NC(=O)c2ccccc2)c1 | 0% | -1 | -11 | 2 | -26% | 3%
